From PubChem
Fluorescein fluor – fluorescein region autofluorescence | hit rate 0.91% among 59,000 | max fluorescein-equivalent concentration, M | Compound autofluorescence, 480/540 nm, fluorescein-equivalent; stronger effect = higher value; in the data active = max fluorescein-equivalent concentration above about 10 nM; inconclusive = between about 1.1 nM and that limit
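Library compounds, added at multiple concentrations to pH 8.0 Tris buffer (100 mM), incubate 15 min at room temperature before CCD imaging at 480 nm excitation and 540 nm emission.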
Resorufin fluor – compound fluoresces in the resorufin spectral region | hit rate 0.04% among 59,000 | Compound fluorescence, resorufin region 547/598 nm, buffer; stronger effect = higher value | max dye-equivalent concentration, M | AID 588
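Compounds in 100 mM Tris buffer, pH 8.0, incubated 15 min at room temperature, then read with 547 nm excitation and 598 nm emission filters. Fluorescence was converted to dye-equivalent concentration using an on-plate six-point resorufin standard curve.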
A647 fluor – compound autofluorescence in A647 spectral region. Compound fluorescence, A647 channel (570/671 nm), Tris buffer. 59,000 tested, under 10 active. max dye-equivalent concentration, M
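Compounds pinned into 100 mM Tris pH 8.0, 15 min at room temperature, then read with 570 nm excitation/671 nm emission filters. Fluorescence normalized to an on-plate six-point Alexa 647 standard curve, giving dye-equivalent concentration per compound concentration.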
A488 autofl – A488 region autofluorescence | max dye equivalency, M | compound autofluorescence, A488 spectral region, dye equivalency; Compound Type: qHTS ECL - MLSMR | AID 591 | hit rate 0.1% among 59,000
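Compounds pin-transferred into 100 mM Tris buffer, pH 8.0, incubated 15 min at room temperature, then imaged with 480 nm excitation/540 nm emission filters. Fluorescence converted to Alexa 488 dye-equivalent concentration via an on-plate six-point A488 standard curve.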
Texas Red fluor – compound fluoresces in the Texas Red spectral region | Compound fluorescence, Texas Red channel, 547/618 nm; stronger effect = higher value | max dye-equivalent concentration, M | hit rate 0.06% among 59,000; in the data active = max dye-equivalent concentration above about 10 nM; inconclusive = between about 1.1 nM and that limit
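Fluorescence at ex 547/em 618 nm, normalized against an on-plate Texas Red standard series to give dye-equivalent concentration per compound concentration. Buffer 100 mM Tris, pH 8.0; 15 min RT incubation before CCD imaging.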
Rhodamine fluor – rhodamine region autofluorescence. Rhodamine-region fluorescence, 547/598 nm, Tris buffer; stronger effect = higher value. max dye-equivalent concentration, M. hit rate 0.05% among 59,000; in the data active = max dye-equivalent concentration above about 11 nM; inconclusive = between about 1.1 nM and that limit
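qHTS spectral profiling of compounds without any target or enzyme present, in pH 8.0 Tris buffer; plates were read after a 15-minute room-temperature incubation using the rhodamine-region filter set.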
A number is an active result. Compounds with a hit are over-represented: about 0.9% of the library has one in this group of screens. Unless noted, the rule behind the calls is not given here.

How did C=CCN1CCc2c(cc(O)c(O)c2Br)[C@H](c2ccccc2)C1 do in these assays?
Fluorescein fluor: inactive; Resorufin fluor: inactive; A647 fluor: inactive; A488 autofl: inactive; Texas Red fluor: inactive; Rhodamine fluor: inactive

Results for COc1cc(C)cc2c(-c3c(O)cc(O)c4c3C[C@H](C)N[C@@H]4C)cc(-c3cc(-c4c(O)cc(O)c5c4C[C@H](C)N[C@@H]5C)c4cc(C)cc(OC)c4c3O)c(O)c12 ?
Fluorescein fluor: inconclusive; Resorufin fluor: inactive; A647 fluor: inactive; A488 autofl: inactive; Texas Red fluor: inactive; Rhodamine fluor: inactive

What do the screens show for `O[C@@H](c1cc(-c2ccccc2)nc2c1ccc1ccccc12)[C@@H]1CCCCN1`?
Fluorescein fluor: inconclusive; Resorufin fluor: inactive; A647 fluor: inactive; A488 autofl: inactive; Texas Red fluor: inactive; Rhodamine fluor: inactive

How did CN(C)c1ccc(/C=N/n2ncc3ccccc32)cc1 do in these assays?
Fluorescein fluor: inactive; Resorufin fluor: inactive; A647 fluor: inactive; A488 autofl: inactive; Texas Red fluor: inactive; Rhodamine fluor: inactive

Results for N=C1[C@@H](O)[C@]2(I)c3ccccc3N3C(=N)[C@H](O)[C@@H]4c5ccccc5N1[C@@H]4[C@@H]32 ?
Fluorescein fluor: inconclusive; Resorufin fluor: inconclusive; A647 fluor: inactive; A488 autofl: inactive; Texas Red fluor: inconclusive; Rhodamine fluor: inconclusive

How did CCOC(=O)Nc1ccc(NCc2ccc(F)cc2)nc1N do in these assays?
Fluorescein fluor: 1.61e-08M; Resorufin fluor: inactive; A647 fluor: inactive; A488 autofl: inactive; Texas Red fluor: inactive; Rhodamine fluor: inactive

How did CCc1cc2c(=O)c(-c3nc4ccccc4[nH]3)coc2cc1OC(=O)N1CCOCC1 do in these assays?
Fluorescein fluor: 1.08e-08M; Resorufin fluor: inactive; A647 fluor: inactive; A488 autofl: inactive; Texas Red fluor: inactive; Rhodamine fluor: inactive

Results for CCC1C2CN(C(C)=O)CC=C2C(C#N)=C(N)C1(C#N)C#N (configuration not stated) ?
Fluorescein fluor: inconclusive; Resorufin fluor: inactive; A647 fluor: inactive; A488 autofl: inactive; Texas Red fluor: inactive; Rhodamine fluor: inactive

What do the screens show for `CC1(C)CCC[C@@]2(C)[C@@H]1CC[C@]1(C)OC(=O)C[C@@H]21`?
Fluorescein fluor: inactive; Resorufin fluor: inactive; A647 fluor: inactive; A488 autofl: inactive; Texas Red fluor: inactive; Rhodamine fluor: inactive

How did CN[C@]1(C)[C@@H]2CC[C@@H](C2)C1(C)C do in these assays?
Fluorescein fluor: inactive; Resorufin fluor: inactive; A647 fluor: inactive; A488 autofl: inactive; Texas Red fluor: inactive; Rhodamine fluor: inactive

Results for COC(=O)c1ccc(C2/C(=C(/O)c3ccc(OC(C)C)cc3)C(=O)C(=O)N2c2cc(C)on2)cc1 (configuration not stated) ?
Fluorescein fluor: inactive; Resorufin fluor: inactive; A647 fluor: inactive; A488 autofl: inactive; Texas Red fluor: inconclusive; Rhodamine fluor: inactive

How did Cc1ccc2[nH]c3c(c2c1)CN(C(=O)CN1CCN(c2ccccn2)CC1)CC3 do in these assays?
Fluorescein fluor: 1.79e-08M; Resorufin fluor: inactive; A647 fluor: inactive; A488 autofl: inactive; Texas Red fluor: inactive; Rhodamine fluor: inactive

Results for CCOC(=O)N1CCc2c(sc3c2C(=O)NC(c2ccc(-c4ccc(Cl)cc4)o2)N3)C1 (configuration not stated) ?
Fluorescein fluor: inactive; Resorufin fluor: inactive; A647 fluor: inactive; A488 autofl: inactive; Texas Red fluor: inactive; Rhodamine fluor: inactive

What do the screens show for `COc1ccc(CCn2c(=N)c(C#N)cc3c(=O)n4ccccc4nc32)cc1`?
Fluorescein fluor: 1e-08M; Resorufin fluor: inactive; A647 fluor: inactive; A488 autofl: inactive; Texas Red fluor: inactive; Rhodamine fluor: inactive

Results for COC(=O)/C=c1/sc2n(c1=O)CCN=2 ?
Fluorescein fluor: inactive; Resorufin fluor: inactive; A647 fluor: inactive; A488 autofl: inactive; Texas Red fluor: inactive; Rhodamine fluor: inactive
